Compound activity from PubChem BioAssay.
In the library only some 2.3% were active in any assay of this set; here they are far more common.
CHRM1 antagonist – antagonists of human M1 muscarinic receptor; CHO-K1 hM1, Fluo-8 calcium fluorescence, ACh EC80 antagonist; actives 1.3% (n = 360,000); AID 588852; inhibition, % at 3 µM; P11229;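 active = percent inhibition above its own plate's cutoff, namely the mean of that plate's compound wells plus 3 SD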;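 note: peak over basal fluorescence ratio during 140 s after agonist addition; 0% = ACh EC80 plus DMSO and 100% = DMSO alone without agonist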
Target sequence (P11229 whole entry, looked up): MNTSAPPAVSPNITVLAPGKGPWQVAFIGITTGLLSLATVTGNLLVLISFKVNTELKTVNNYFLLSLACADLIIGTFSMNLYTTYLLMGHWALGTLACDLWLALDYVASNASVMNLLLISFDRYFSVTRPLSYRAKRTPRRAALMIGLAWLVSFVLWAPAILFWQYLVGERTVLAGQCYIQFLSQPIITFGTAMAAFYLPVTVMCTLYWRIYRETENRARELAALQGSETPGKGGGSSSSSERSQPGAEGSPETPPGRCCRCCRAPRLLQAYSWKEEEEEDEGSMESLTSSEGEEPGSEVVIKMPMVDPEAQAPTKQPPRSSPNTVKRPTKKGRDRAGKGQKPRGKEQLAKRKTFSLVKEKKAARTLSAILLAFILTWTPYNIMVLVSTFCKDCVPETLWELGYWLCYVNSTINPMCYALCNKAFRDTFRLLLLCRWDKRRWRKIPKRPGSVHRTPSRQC
CHRM1 PAM – human CHRM1 positive allosteric modulation; actives 0.088% (n = 360,000); activation, % at 3 µM; P11229; CHO-K1 hM1, Fluo-8 calcium fluorescence, ACh EC20; 0% = ACh EC20, 100% = maximal ACh; in the data active = activation above about 19%, passing the limit was not always enough
CHO-K1 Ca PAM – M1 PAM counterscreen hit in parental CHO-K1 cells; actives 0.02% (n = 360,000); activation, % at 3 µM; ATP EC20, Fluo-8 calcium fluorescence; 0% at ATP EC20, 100% at ATP max;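 active = activation above the run cutoff, the mean activation of all test compounds plus 3 SD, cut at about 40% in these data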;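 note: peak over basal fluorescence ratio in a 140 s read after ATP addition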
CHO-K1 Ca antag – M1 antagonist counterscreen hit in parental CHO-K1 cells; ATP-induced calcium, Fluo-8 fluorescence; inhibition, % at 3 µM; actives 0.6% (n = 360,000); AID 602250;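 active = inhibition above a per-plate cutoff, the plate's mean sample inhibition plus 3 SD, cut at about 24% in these data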;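 note: 0% = DMSO plus EC80 ATP and 100% = DMSO alone without ATP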
M1 ag – agonists of human M1 muscarinic receptor; actives 0.33% (n = 360,000); activation, % at 3 µM; CHO-K1 hM1, Fluo-8 calcium fluorescence, agonist mode; 0% DMSO, 100% acetylcholine EC100;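 active = activation above the run's mean compound activation plus 3 SD, cut at about 16% in these data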;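 note: peak over basal fluorescence ratio within a 140 s kinetic read after compound addition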
M1 ag parental – nonselective activator or artifact in parental CHO-K1 cells. actives 0.48% (n = 360,000). Fluo-8 calcium fluorescence; scaled to maximal ATP response, vehicle zero. AID 602248. activation, % at 3 µM; in the data active = activation above about 15%;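 note: untransfected CHO-K1 host cells lacking M1 receptor as counterscreen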
The depositor's hits bear a star; . = no result shown; ! = not confirmed by another sample.

SMILES	CHRM1 antagonist	CHRM1 PAM	CHO-K1 Ca PAM	CHO-K1 Ca antag	M1 ag	M1 ag parental
CC(=O)/C(C=Nc1noc(C)c1Br)=C(\C)O	-11.1	5.5	19.0	-16.4	-2.7	0.8
COc1ccc(NC(=S)NC(=O)Cc2ccccc2)cc1	-9.6	5.3	12.3	-0.8	-1.2	10.2
O=c1c2c3c(sc2nc2n1CCCCC2)CCCCC3	14.4	-16.4	-5.1	9.6	-8.8	-0.1
COc1ccccc1Nc1nc2c(C)cccc2cc1C#N	-1.8	7.5	9.4	-5.2	-3.6	0.2
O=S(=O)([O-])CCC[n+]1c(SCCCS(=O)(=O)O)sc2ccc(Cl)cc21	-16.2	9.8	22.8	-8.3	-8.0	0.3
COc1ccc(-c2csc(N(CCCN(C)C)C(=O)c3ccccc3C)n2)cc1	13.9	-15.6	16.4	-12.4	-8.5	2.5
Cc1ccc(Nc2nc(N)nc(N)c2N=O)cc1Cl	.	.	32.4	-35.8	.	36.4*
CC(=O)c1ccc(NC(=S)NCc2ccc(Cl)cc2Cl)cc1	20.0	-8.2	-12.0	15.9	4.5	16.4*
CCCc1nnc(NC(=O)Cn2c(=O)oc3cc(Br)ccc32)s1	0.4	-0.6	22.0	-10.6	37.1*	16.5*
Cc1ccc(SC(=O)c2c([N+](=O)[O-])c(C)nn2C)cc1	62.4*	-27.1	-10.7	5.8	-8.6	0.5
CC1CCCC(C)N1C(=O)COC(=O)/C=C/c1ccc(Br)o1 (configuration not stated)	-8.5	5.6	14.3	-8.2	-5.8	0.0
CCOC(=O)CSc1nc2sc3c(c2c(=O)n1C1CCCCC1)CCN(C)C3	24.2*	-24.9	7.6	1.0	-7.2	0.0
O=C(CN1CCCCCC1)Nc1ccccc1Oc1ccccc1	40.6*	-25.7	16.4	-18.2	-8.8	-0.1
COCCN(C(=S)Nc1cc(C)cc(C)c1)C(C)c1ccco1 (configuration not stated)	0.4	25.7*	19.1	-11.0	-3.3	0.5
CCc1ccc(NC(=O)C(CC)c2ccccc2)cc1 (configuration not stated)	16.7	-5.9	23.7	-4.2	26.0*	18.9*
O=C(Nc1ccccc1)Nc1ccc2nnsc2c1	59.1*	-20.7	-10.7	25.4*	5.4	18.5*
Cc1ccccc1NC(=O)C[n+]1cc(-c2ccccc2)n2c1CCC2	50.3*	-16.8	-20.9	15.9	-2.4	5.0
COc1ccccc1CNc1nc(NCCNC(C)=O)c2sccc2n1	-19.1	4.5	17.9	-3.5	-7.6	0.7
COc1cccc(C(=O)N(CN2CCCC2=O)c2ccccc2OC)c1	3.4	4.6	-7.9	27.8*	-0.6	-0.3
CC1=NOC(=O)/C1=C\c1ccc(-c2ccc(Br)cc2)o1	34.4*	-0.9	8.2	11.0	5.5	7.1
Cn1nc(-c2ccc3c(c2)OCCO3)c2ccccc2c1=O	16.6	-14.9	-12.2	8.9	-0.9	7.4
CCN1CCN(CC(=O)Nc2ccc(S(=O)(=O)N3C(C)CCCC3C)cc2)CC1 (configuration not stated)	24.1*	-23.8	5.4	-12.1	-11.3	1.4
CCOC(=O)c1cc(C)n(-c2c(C)n(C)n(-c3ccccc3)c2=O)c1C	34.1*	-13.8	4.3	-3.9	-5.0	0.6
O=C(NCCn1cc(SCc2ccccc2F)c2ccccc21)c1c(F)cccc1F	31.7*	-19.5	29.6	-3.1	-4.5	3.9
CCCCC[C@@H]1[C@@H]2C(=C(OCC)C[C@@H]3C(=O)N(c4ccccc4)C(=O)[C@H]23)[C@H](c2ccccc2)N1S(=O)(=O)c1ccc(C)cc1	-4.7	5.1	-0.6	24.7*	5.2	0.0
SMILES	CHRM1 antagonist	CHRM1 PAM	CHO-K1 Ca PAM	CHO-K1 Ca antag	M1 ag	M1 ag parental
CCN(CC)CCNC(=O)c1ccc(NC(=O)c2ccc3c(c2)CCC3)cc1	14.2	-11.1	15.6	-15.6	-9.5	2.4
COc1ccc(CCNCC(C)c2ccccc2)cc1 (configuration not stated)	35.5*	-20.4	5.2	-5.2	-9.4	1.4
Cc1ccc2c(c1C)OC(=O)CC2(C)C	1.9	5.5	8.0	-1.6	-2.1	0.1
Cc1ccc(N(CC(=O)N2CC(=O)Nc3ccccc32)S(=O)(=O)c2ccc3c(c2)OCCO3)cc1	-1.6	6.2	-2.6	29.1*	-3.1	0.3
CCOc1ccc(C(=O)NCC(=O)OCc2cc([N+](=O)[O-])cc3c2OCOC3)cc1OCC	-7.7	7.0	16.4	-3.6	-8.4	1.2
CCOC(=O)N1CCC(NCCNC(=O)c2cccs2)CC1	21.1	-12.5	-1.1	4.0	31.4*	0.1
S=c1[nH]nc(CN2CCCC2)n1Cc1ccccc1	44.2*	-22.8	-12.7	34.1*	-7.3	-0.8
CC(C)(C)OC(=O)N[C@H](C(=O)OC(C)(C)C)c1ccc2c(c1)OCO2	-0.6	4.0	-2.9	-11.3	-8.7	-0.7
CCCC(=O)Nc1sc(C(=O)Nc2cccc(N)c2)c(C)c1C(=O)OC	-12.1	8.4	9.7	-14.2	-2.3	1.5
CCCNC1=C(C)C(=O)CC1	19.7	-4.7	-7.8	24.1*	-2.9	0.1
NN=C(c1ccccc1)c1ccccc1	-7.7	11.5	-9.9	-0.4	-3.6	0.4
CN(c1ccccc1)S(=O)(=O)c1ccc(Cl)c(C(=O)Nc2ccncc2)c1	19.6	-10.1	0.4	-14.7	-0.5	15.6*
Cn1c(/C=C/N2CCOCC2)c(C(=O)c2ccc(Br)cc2)c(=O)n(C)c1=O	0.6	1.2	1.7	4.8	-1.3	-0.2
S=C(Nc1cc(Cl)cc(Cl)c1)NC1CCN(Cc2ccccc2)CC1	23.9	-3.6	-6.4	25.2*	8.8	17.1*
COc1cc(/C=C2\SC(=S)N(NC(=O)c3ccc(O)c(OC)c3)C2=O)ccc1O	24.8	-11.3	7.8	8.5	26.8*	17.1*
CCOc1ccccc1N1CCN(C(=O)CSc2ccc3c(c2)OCCO3)CC1	8.6	-9.6	-0.6	-8.8	1.6	10.7
O=C(Nc1ccc([N+](=O)[O-])cc1)c1ccccc1F	-1.8	3.1	19.2	-22.0	-6.7	1.3
O=C(NCC1CCCO1)c1ccc(CSCc2cccc(F)c2)o1 (configuration not stated)	-3.7	3.2	24.7	-12.1	-2.2	2.9
Cc1sc2ncnc(NCCCO)c2c1C	13.7	-6.8	-7.6	7.2	0.3	-0.2
CC(C)CC(=O)N1CCN(c2ccc(NC(=O)c3ccco3)cc2)CC1	-5.7	5.2	16.1	-17.0	-0.9	2.5
O=C(NCc1cccnc1)c1ccc(S(=O)(=O)N2CCCCC2)cc1	-15.2	6.7	19.0	-20.1	-6.9	3.3
